Values without a mark were called inactive. Records with an inconclusive call do not appear. The source made the active and inactive calls. Unless noted, the call rests on the fitted dose curve; in most records, active means well fitted curve in either direction with a large enough effect (not every such curve was filed as active); inconclusive means small, poorly fitted or top-dose-only effect, or another doubt; inactive means flat fitted curve, though single readings scatter.
Assays:
[1] = AP1 Signaling Pathway (AID 357); settings: ME-180 AP-1-bla reporter, EGF-induced, beta-lactamase ratio, 5 h; at 17.2 µM (top of the series) unless noted;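 further: ME-180 reporter cells stimulated with EGF at its EC50 level; on the % scale 0 is the no-effect control and ±100 the full control effect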
Outline: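 Modulation of EGF-driven AP-1 transcription was assessed with a beta-lactamase reporter in ME-180 cells. Compound and EC50 EGF were co-incubated 5 hours at 37 °C before 2.5-hour CCF4 loading at room temperature and dual-emission reading.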

[2] = target: Glucocorticoid receptor (Homo sapiens) (UniProt P04150); assay: GR-GFP Redistribution (AID 450;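 active means compounds whose dose series gives a full or clear partial fitted curve of increased nuclear translocation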; further: potency means the concentration at half of the fitted maximal effect)
Chain of Glucocorticoid receptor (Homo sapiens) (P04150 whole entry, looked up, the tested form may be a part): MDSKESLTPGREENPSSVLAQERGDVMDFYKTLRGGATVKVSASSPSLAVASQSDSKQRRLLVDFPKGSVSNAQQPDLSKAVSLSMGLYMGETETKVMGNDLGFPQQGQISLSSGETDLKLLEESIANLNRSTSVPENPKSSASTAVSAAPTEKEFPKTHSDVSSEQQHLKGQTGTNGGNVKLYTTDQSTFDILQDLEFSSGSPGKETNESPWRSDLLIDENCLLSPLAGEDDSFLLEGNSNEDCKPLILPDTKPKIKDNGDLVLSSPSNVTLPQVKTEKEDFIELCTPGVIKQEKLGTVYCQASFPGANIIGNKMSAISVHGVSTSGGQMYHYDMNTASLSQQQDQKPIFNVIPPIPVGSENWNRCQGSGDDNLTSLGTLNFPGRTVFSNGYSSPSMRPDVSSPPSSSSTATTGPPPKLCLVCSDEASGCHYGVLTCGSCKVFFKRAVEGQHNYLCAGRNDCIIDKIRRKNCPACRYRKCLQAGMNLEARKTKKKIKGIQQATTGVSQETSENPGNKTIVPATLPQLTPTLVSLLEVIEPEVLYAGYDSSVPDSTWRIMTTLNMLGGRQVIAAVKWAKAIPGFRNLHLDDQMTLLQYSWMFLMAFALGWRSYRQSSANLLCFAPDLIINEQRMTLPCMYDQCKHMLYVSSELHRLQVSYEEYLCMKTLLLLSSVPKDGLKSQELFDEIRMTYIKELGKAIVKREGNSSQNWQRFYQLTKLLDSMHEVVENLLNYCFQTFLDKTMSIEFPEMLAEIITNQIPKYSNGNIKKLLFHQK

[3] = target: Cytochrome P450 1A2 (Homo sapiens) (UniProt P05177); assay: p450-cyp1a2 (AID 410; calls by dose curve; further: potency means the concentration at half of the fitted maximal effect;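 on activity change, negative = inhibition: -100% = full effect of reference inhibitor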)
Chain of Cytochrome P450 1A2 (Homo sapiens) (P05177 whole entry, looked up): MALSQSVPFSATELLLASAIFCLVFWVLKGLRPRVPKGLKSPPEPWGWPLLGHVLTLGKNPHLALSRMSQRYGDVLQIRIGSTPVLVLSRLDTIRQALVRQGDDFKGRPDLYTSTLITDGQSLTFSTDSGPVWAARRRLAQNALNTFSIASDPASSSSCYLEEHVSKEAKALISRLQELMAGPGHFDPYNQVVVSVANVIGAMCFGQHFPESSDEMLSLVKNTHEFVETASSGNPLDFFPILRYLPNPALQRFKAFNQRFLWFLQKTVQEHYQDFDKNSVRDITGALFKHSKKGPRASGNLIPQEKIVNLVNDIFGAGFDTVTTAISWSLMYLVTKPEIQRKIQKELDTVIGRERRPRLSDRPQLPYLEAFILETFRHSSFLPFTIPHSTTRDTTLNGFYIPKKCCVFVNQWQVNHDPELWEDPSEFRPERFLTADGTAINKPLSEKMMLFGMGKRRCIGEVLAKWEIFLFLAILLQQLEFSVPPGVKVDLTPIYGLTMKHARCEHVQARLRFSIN
Outline: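 Inhibition was calculated relative to 57 uM furafylline (full inhibition). The reaction used human CYP1A2 at 20nM with Luciferin-ME at its Km, 100uM, driven by an NADPH-regenerating system for 60 min at room temperature.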

[4] = qHTS Assay for Identification of Small Molecule Agonists for Hypoxia Response Element Signaling Pathway (AID 914; active means well fitted activation curve with a large enough effect in the signal ratio, with a control signal flat, not every such curve was filed as active; the % refers to the signal ratio; further: % of control where 0% means no effect); settings: ME-180 HRE-bla reporter, beta-lactamase ratio, CoCl2, 17 h; activation: stronger effect = higher value
Outline: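 HRE-bla ME-180 assay for agonist-like enhancement of an EC50 CoCl2 stimulus: 17 h at 37 degrees Celsius, CCF4 for 2.5 h, ratiometric 460/530 nm signal converted to %Activity and fitted to AC50.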

[5] = NFAT Signaling Pathway (AID 444); settings: Jurkat NFAT-bla M1, carbachol, beta-lactamase ratio, 5 h; at 17.2 µM (top of the series) unless noted;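 further: carbachol stimulus at about its EC50 of 1 µM final; on the % scale 0 is the no-effect control and ±100 the full control effect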
Outline: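 Jurkat cells carrying an NFAT-driven β-lactamase reporter and co-transfected muscarinic M1 receptor were treated with compound plus carbachol (1 uM final, an EC50 level) for 5 h at 37 °C. CCF4 loading followed for 1 h at RT; 460/530 nm ratio gave %activity.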

[6] = Stat Signaling Pathway (AID 446); settings: ME-180 SIE beta-lactamase reporter, IL-6 stimulated, 5 h; at 17.2 µM (top of the series) unless noted;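 further: ME-180 cervical cancer cells given 40 pM IL-6 alongside compound; SIE-controlled beta-lactamase reporter measured as 460/530 nm FRET emission ratio; on the % scale 0 is the no-effect control and ±100 the full control effect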
Outline: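 Screening format detects activators and inhibitors alike: ME-180 SIE-bla cells stimulated at 40 pM IL-6 for 5 hrs with compound, then dual-emission beta-lactamase read at 405 nm excitation.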

[7] = target: Glucocorticoid receptor (Homo sapiens) (UniProt P04150); assay: GR-EFC Redistribution (AID 451; calls by dose curve; further: potency means the concentration at half of the fitted maximal effect); settings: CHO-K1 GR-EFC translocation, beta-gal luminescence, 2 h
Outline: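 CHO-K1 cells stably expressing nuclear-localized β-gal enzyme acceptor and GR fused C-terminally to the enzyme donor fragment; ligand-driven nuclear translocation restores β-gal by complementation. Compounds titrated up to 46 uM final, 2 h at 37 °C; luminescence read.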

[8] = target: Mitogen-activated protein kinase 10 (Mus musculus) (UniProt Q61831); assay: JNK3 AlphaScreen Assay (AID 530);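 further: kinase came from lysate of stimulated human HepG2 cells; signal reports phosphorylation of biotinylated GST-cJun 1-79 at Ser73 with 10 µM ATP; on the % scale 0 is the no-effect control and ±100 the full control effect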
Outline: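 JNK3 came from HepG2 lysates pre-activated with IL-1beta and TNF-alpha and phosphorylated biotinylated GST-cJun (1-79) at 10 uM ATP, pH 7.6, room temperature. Compounds were titrated. AlphaScreen signal used anti-phospho-cJun (Ser73) antibody.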

[9] = target: 3',5'-cyclic-AMP phosphodiesterase 4B (Homo sapiens) (UniProt Q07343); assay: qHTS Assay for Inhibitors of PDE-IV (AID 607; active means well fitted activation curve with a large enough effect in the main read-out, with a control signal flat, not every such curve was filed as active; further: % of control where 0% means no effect)
Chain of 3',5'-cyclic-AMP phosphodiesterase 4B (Homo sapiens) (Q07343 whole entry, looked up): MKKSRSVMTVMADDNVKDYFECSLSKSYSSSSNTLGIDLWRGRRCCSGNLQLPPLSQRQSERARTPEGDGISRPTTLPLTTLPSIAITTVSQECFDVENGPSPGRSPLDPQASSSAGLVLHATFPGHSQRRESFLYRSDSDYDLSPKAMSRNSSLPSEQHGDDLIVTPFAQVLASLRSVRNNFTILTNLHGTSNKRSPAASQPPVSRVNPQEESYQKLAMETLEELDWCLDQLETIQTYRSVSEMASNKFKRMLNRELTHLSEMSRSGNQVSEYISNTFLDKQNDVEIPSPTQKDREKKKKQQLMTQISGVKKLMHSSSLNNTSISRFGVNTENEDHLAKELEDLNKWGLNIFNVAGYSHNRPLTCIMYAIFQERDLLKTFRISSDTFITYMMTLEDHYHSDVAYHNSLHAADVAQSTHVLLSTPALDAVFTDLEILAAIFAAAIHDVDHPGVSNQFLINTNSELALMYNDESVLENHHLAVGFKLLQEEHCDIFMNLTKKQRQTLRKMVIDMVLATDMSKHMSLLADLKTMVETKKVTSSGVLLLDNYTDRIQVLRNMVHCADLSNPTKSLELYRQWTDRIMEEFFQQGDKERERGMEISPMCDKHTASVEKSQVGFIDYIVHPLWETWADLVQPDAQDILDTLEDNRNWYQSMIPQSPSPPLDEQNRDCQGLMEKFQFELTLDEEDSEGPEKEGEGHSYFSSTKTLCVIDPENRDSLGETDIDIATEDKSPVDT
Outline: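 The readout is membrane depolarisation from a cAMP-sensing CNG channel, detected with a potential dye at ex 535/em 590. Cells were HEK293-derived (endogenous PDE-IV) at 1000 cells/well, titrated up to 22.9 uM final.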

[10] = target: Ubiquitin carboxyl-terminal hydrolase 1 (Homo sapiens) (UniProt O94782); assay: Inhibitors of USP1/UAF1: Pilot qHTS (AID 504865; active means well fitted inhibition curve with a large enough effect;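 further: rhodamine fluorescence freed from ubiquitin-rhodamine substrate followed over time; top concentration of the series differs between compounds; on the % scale 0 is the no-effect control and ±100 the full control effect; nearly all actives have a fitted effect of over 35% in size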)
Chain of Ubiquitin carboxyl-terminal hydrolase 1 (Homo sapiens) (O94782 whole entry, looked up): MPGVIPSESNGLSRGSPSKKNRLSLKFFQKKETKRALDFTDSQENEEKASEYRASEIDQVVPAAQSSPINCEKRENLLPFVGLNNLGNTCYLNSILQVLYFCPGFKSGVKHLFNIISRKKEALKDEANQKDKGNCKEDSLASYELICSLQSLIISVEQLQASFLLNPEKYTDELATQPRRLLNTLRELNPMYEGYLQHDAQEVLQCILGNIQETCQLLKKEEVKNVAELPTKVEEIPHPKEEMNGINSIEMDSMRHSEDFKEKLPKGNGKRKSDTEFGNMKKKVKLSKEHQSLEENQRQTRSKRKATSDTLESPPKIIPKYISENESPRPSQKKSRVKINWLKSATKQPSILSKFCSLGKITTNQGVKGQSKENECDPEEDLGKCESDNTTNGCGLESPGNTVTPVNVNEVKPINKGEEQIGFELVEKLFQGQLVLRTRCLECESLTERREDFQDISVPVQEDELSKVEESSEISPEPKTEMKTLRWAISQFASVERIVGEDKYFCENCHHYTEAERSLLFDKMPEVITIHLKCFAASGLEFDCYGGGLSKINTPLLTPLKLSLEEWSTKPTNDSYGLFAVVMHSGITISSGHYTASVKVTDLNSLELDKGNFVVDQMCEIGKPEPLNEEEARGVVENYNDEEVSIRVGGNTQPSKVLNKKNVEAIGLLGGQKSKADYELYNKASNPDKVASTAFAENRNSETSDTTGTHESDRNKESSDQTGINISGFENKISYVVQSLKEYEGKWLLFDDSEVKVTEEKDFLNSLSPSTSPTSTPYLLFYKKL
Outline: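 USP1/UAF1 complex at 1 nM preincubated 15 min at room temperature with compound, then Ub-Rho substrate added at 150 nM final. Fluorescence (480/540 nm) read kinetically in 50 mM HEPES pH 7.8, 0.5 mM EDTA, 1 mM TCEP, 0.1 mg/ml BSA, 0.01% Tween-20.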

CC(C)(C)C1CCC2(CC1)C(C#N)=C(SCC(=O)Nc1ccccc1)NC(=O)C2C#N (stereo unspecified)
activity change, negative = inhibition [1]: -1.12% | Potency [2]: > 20.6 µM

CCC/C=C(\CCC)C(NC(=O)Oc1ccc(F)cc1)c1ccc(C(=O)OC)cc1 (stereo unspecified)
Potency [3]: inactive

Cc1nn(-c2ccccc2)c2c1C(c1ccc(F)cc1F)C(C#N)=C(N)O2 (stereo unspecified)
activity change, negative = inhibition [1]: 4.8% | Potency [2]: > 20.6 µM | activation [4]: -12.7%

CCOC(=O)CSc1nnc2n(Cc3ccccc3)c(=O)c3c4c(sc3n12)CCC4
activity change, negative = inhibition [1]: -11.8% | Potency [2]: > 20.6 µM

COc1cc(/C=C\C(=O)N2CCC=CC2=O)cc(OC)c1OC
Potency [3]: 0.2 µM (active) | activity change, negative = inhibition [5]: -142% (active) | activity, negative = inhibition [6]: -101% (active) | Potency [2]: > 20.6 µM | Potency [7]: > 20.6 µM | Potency [8]: inactive | Potency [9]: inactive | Potency [10]: inactive

— PubChem BioAssay (NCATS)
